Test results taken from PubChem BioAssay (NCI).
About 83,000 compounds went through this panel and 20% of them were active in at least one assay; those are over-represented in the sample as a whole.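 Each cell line was grown in a 96-well plate and treated with one concentration of compound for 48 hours. Values below 10 were considered active.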 Values without a mark were called inactive. The source made the active and inactive calls.

Experiments:
Experiment in all cases: NCI-60 one-dose screen, 48 h (100 = growth as untreated, 0 = no growth, -100 = all killed)
Conditions in all cases: 10 µM unless noted
[1] = tested on: SK-MEL-2 melanoma
[2] = tested on: EKVX NSCLC
[3] = tested on: SN12C renal
[4] = tested on: UO-31 renal
[5] = tested on: TK-10 renal
[6] = tested on: ACHN renal
[7] = tested on: A498 renal
[8] = tested on: CCRF-CEM leukemia
[9] = tested on: MOLT-4 leukemia

SMILES	growth [1]	growth [2]	growth [3]	growth [4]	growth [5]	growth [6]	growth [7]	growth [8]	growth [9]
O=c1ccccc(-c2ccc(Br)cc2)c1O	12%	6.92% (active)	6.62% (active)	-10.6% (active)	21.5%	6.35% (active)	31.7%	3.29% (active)	5.09% (active)
N#CCCN=Nc1c(O)[nH]c2ccc(F)cc12	101%	90.9%	101%	80.6%	108%	103%	75.8%	107%	103%
COc1ccc(N=Nc2nccs2)c(O)c1	64.2%	30.9%	50.3%	13.1%	51.3%	18.4%	86.5%	4.6% (active)	4.68% (active)
FC(F)(F)Oc1ccc2nc3nc4ccc[nH]c4cc3c2c1	98%	62.8%	87.5%	61.8%	64.7%	56.4%	98.1%	75.7%	68.9%
O=C(Cc1ccc(/C=C/C(=O)c2ncc[nH]2)cc1)Nc1ccccc1	82.8%	64.6%	21.8%	31.3%	49.1%	76%	83.5%	3.9% (active)	29.1%
FC(F)(F)c1ccc(-c2cn3nc(-c4c[nH]c5ccc(Br)cc45)sc3n2)cc1	97.8%	68.9%	93.9%	68.8%	112%	88.6%	113%	95%	87.6%
Clc1ccc2c(NCCCCNc3nc(N4CCCCC4)nc4ccccc34)ccnc2c1	-65.9% (active)	38.9%	20.3%	-55.6% (active)	-59.5% (active)	-43.7% (active)	41.1%	-22.9% (active)	1.5% (active)
O=C1c2cc3c(cc2-c2c1c1ccc(F)cc1c(=O)n2CCCNCCO)OCO3	-46.1% (active)	-14% (active)	-60.4% (active)	-72.2% (active)	-18.9% (active)	-52.7% (active)	-95.9% (active)	0.848% (active)	-25% (active)
COc1cc(-c2nn(-c3ccc(Br)cc3)cc2C(=O)O)ccc1O	83.1%	87.2%	109%	82.4%	125%	112%	107%	90.1%	78.7%
COc1cc(-c2nn(-c3ccc(C(=O)O)cc3)cc2C(=O)O)ccc1O	88.1%	76.4%	81.4%	56.1%	122%	44.8%	97.9%	67.9%	90%
COc1cc(C)c(C2C(C#N)=C(N)Oc3n[nH]c(-c4cccs4)c32)cc1C(C)C (configuration not stated)	102%	97%	103%	98.7%	98.2%	108%	93%	81.5%	79.4%
COc1ccc(SC2c3ccc(C)cc3Oc3nc(N)c(C#N)c(N)c32)cc1 (configuration not stated)	-59.8% (active)	-10.8% (active)	-94.3% (active)	-95.9% (active)	-97.9% (active)	-98.1% (active)	28.7%	-33.5% (active)	-24.7% (active)
Cc1cc(N2CCCCC2)nc(NC2CCCC(Nc3ccnc4cc(Cl)ccc34)C2)n1 (configuration not stated)	-77% (active)	7.48% (active)	-74.9% (active)	-99% (active)	-61.8% (active)	-86.2% (active)	-29% (active)	-17.8% (active)	-28.2% (active)
CC1C(/C=N/Nc2ccccc2)C(C#N)(C#N)C1(C#N)C#N (configuration not stated)	85.2%	71.8%	86.5%	52%	130%	44.4%	99.9%	58%	67%
N#Cc1nnn(-c2ccc(S(N)(=O)=O)cc2)c1NCC(=O)c1ccccc1	97.8%	90.9%	97.1%	78.9%	107%	99.5%	101%	83.6%	89.9%
COc1ccc(-n2nc(C)c3c(Nc4ccc(NC(=O)Nc5c(Cl)cccc5Cl)cc4)ncnc32)cc1	79.1%	67%	77%	8.74% (active)	59.8%	43.3%	63.4%	84.5%	81.7%
Clc1ccc2c(NCCNc3nc(N4CCCCC4)nc4ccccc34)ccnc2c1	-61.8% (active)	32.9%	-2.91% (active)	-97.6% (active)	-32.5% (active)	-72.8% (active)	75.8%	0.574% (active)	7.69% (active)
CC(=O)OCCC/C(=C/c1cc2ccccc2c2ccccc12)[N+](=O)[O-]	-80.8% (active)	-31.7% (active)	-88.9% (active)	-97% (active)	-72.2% (active)	-91.7% (active)	-80.1% (active)	-36.1% (active)	-28.7% (active)
